Shown are actives, neighbours in structure and some others; about 15% of the full set was active somewhere.
TDP1 cell noCPT: qHTS for Inhibitors of human tyrosyl-DNA phosphodiesterase 1 (TDP1): qHTS in cells in absence of CPT | DT40 Tdp1-/- hTDP1 cells, no CPT, ATP luminescence, 48 h | Potency, µM (doses to about 46.2 µM), for the others: at the top dose activity change, negative = growth inhibition, actives largely listed as inhibitors | 420,000 tested, 15% active; also: nearly all actives have a fitted effect of over 55% in size
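Chicken DT40 Tdp1-/- cells complemented with human TDP1, screened without camptothecin (DMSO vehicle only), 400 cells/well. Compounds pin-transferred, cells incubated at 37 °C for at least 48 hr. Growth read as ATP-dependent luminescence (CellTiter-Glo, 30 min at RT).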
RORg inh: inhibitors of mouse ROR gamma transcriptional activity; P51450; Drosophila S2 Gal4-RORgamma UAS-luciferase reporter, 20 h; Potency, µM (titrated, usually from 53.6 µM), for the others: at the highest dose activity change, negative = inhibition, hits mostly inhibitors; 310,000 tested, 5.4% active; AID 2551; also: nearly all actives have a fitted effect of over 60% in size
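ROR gamma transcriptional activity was tracked as Gal4-UAS luciferase output in stably transfected Drosophila Schneider cells, with compound added 1 hr before 700 uM copper sulfate induction and a 20 hr ambient-temperature incubation.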
ELG1 repair inh: blocks ELG1-dependent DNA repair in HEK293T cells; HEK293T ELG1-luciferase reporter, luminescence, 16 h; DNA damage induced by 5-fluorouridine; Potency, µM (titrated, usually from 46.1 µM), inactives show top-dose activity change, negative = inhibition, most hits filed as inhibitors; 330,000 tested, 2.3% active; AID 504467; also: nearly all actives have a fitted effect of over 55% in size
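In this reporter screen, reduction of luminescence relative to DMSO vehicle indicated activity. Compounds and 5-fluorouridine were added together to 2,000 cells per well, incubated for 16 hr at 37 °C, then developed with ONE-Glo.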
12-LOX inh: inhibitors of human 12S-lipoxygenase ALOX12 | P18054 | purified 12hLO, xylenol orange hydroperoxide absorbance | Potency, µM (doses to about 108 µM), inactives show at the top dose activity change, negative = inhibition, hits mostly inhibitors | 580,000 tested, 1.1% active | AID 1671190
Target sequence (P18054 whole entry, looked up): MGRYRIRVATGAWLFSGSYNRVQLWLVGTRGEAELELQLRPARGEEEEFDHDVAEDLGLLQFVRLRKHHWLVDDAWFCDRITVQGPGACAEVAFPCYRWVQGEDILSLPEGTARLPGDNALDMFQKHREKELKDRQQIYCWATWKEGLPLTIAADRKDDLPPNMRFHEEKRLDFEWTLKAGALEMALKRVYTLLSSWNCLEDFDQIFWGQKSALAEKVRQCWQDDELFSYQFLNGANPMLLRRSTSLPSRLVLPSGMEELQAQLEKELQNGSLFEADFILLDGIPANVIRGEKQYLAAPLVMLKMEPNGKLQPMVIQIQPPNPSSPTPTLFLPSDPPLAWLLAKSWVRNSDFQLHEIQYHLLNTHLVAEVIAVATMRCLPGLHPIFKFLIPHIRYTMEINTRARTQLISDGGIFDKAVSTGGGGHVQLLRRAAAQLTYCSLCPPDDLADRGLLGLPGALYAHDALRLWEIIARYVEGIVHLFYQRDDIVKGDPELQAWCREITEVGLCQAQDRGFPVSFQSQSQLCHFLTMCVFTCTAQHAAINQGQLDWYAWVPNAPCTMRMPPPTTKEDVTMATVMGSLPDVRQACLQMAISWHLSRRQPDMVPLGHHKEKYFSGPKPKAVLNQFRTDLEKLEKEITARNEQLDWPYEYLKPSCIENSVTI
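Purified human 12hLO at 150 nM in 25 mM Hepes, 0.01% Triton X-100, pH 7.0, preincubated 15 min at room temperature with compound. Reaction started with 40 uM arachidonic acid, 30 min at room temperature. Hydroperoxide measured by Fe-xylenol orange, 573/405 nm absorbance ratio.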
DT40 TDP1 CPT: DT40-hTDP1 cell growth loss with CPT. Potency, µM (highest dose often 46.2 µM), for the others: top-dose activity change, negative = growth inhibition, most hits filed as inhibitors. 420,000 tested, 12% active. AID 686979. chicken DT40 Tdp1-/-;hTDP1 cells + 20 nM CPT, ATP luminescence, 48 h; also: nearly all actives have a fitted effect of over 55% in size
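Chicken DT40 Tdp1-/- cells stably complemented with human TDP1 were seeded at 400 cells/well in medium containing 20 nM camptothecin, exposed to pin-transferred compounds, and grown at 37 °C for at least 48 hr. Viability was read as ATP luminescence.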
VP16 counter: counter-screen for ROR gamma inhibitors: Gal4-VP16 reporter. Drosophila S2 Gal4-VP16 UAS-luciferase, luminescence, 20 h. 310,000 tested, 3.5% active. Potency, µM (top dose mostly 53.6 µM), inactives show top-dose activity, negative = inhibition, most hits filed as inhibitors;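 also: Gal4-VP16 expression switched on by copper sulfate through the metallothionein promoter; nearly all actives have a fitted effect of over 50% in size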
Numbers without * were called inactive; ? = inconclusive; nt = no result given; [ ] = remark or other dose. Calls follow the shape of the dose curve; as a rule, active = well fitted curve in the direction sought with a large enough effect; inconclusive = small, poorly fitted or top-dose-only effect, or another doubt; inactive = no such curve, though single readings can be large; an effect the other way counts as inactive or inconclusive. % is scaled to controls: 0 for no effect and ±100 for the full control effect; potency is read from the fitted curve at half-maximal effect.

SMILES	TDP1 cell noCPT	RORg inh	ELG1 repair inh	12-LOX inh	DT40 TDP1 CPT	VP16 counter
Cc1ccc(C(=O)c2cn(CC(=O)Nc3ccc(C)cc3Cl)c3nc(C)ccc3c2=O)cc1	23.1µM*	nt	nt	-9.2%	10.3µM*	nt
CCOC(=O)Cc1ccc(NC(=O)Nc2nnc(N3CCCC3)s2)cc1	nt	nt	nt	16.9%	nt	nt
O=C1COCC2(CN1)CN(C(=O)c1ccc(Cl)cc1)C2	nt	nt	nt	-5.1%[176 µM]	nt	nt
CCc1nnc(N/N=C/c2c(C)[nH]c3ccccc23)n1N	-6.6%	?	-12.1%	31.6µM*	-14.4%	-7.4%[10 µM]
CCc1ccc(C(=O)N2CCN(C(=O)c3nnn4c3COC(c3ccc(OC)cc3)C4)CC2)cc1 (centres undefined)	nt	nt	nt	8.1%	nt	nt
CCCC[C@@H]1CNCCN1CCc1cccc2ccccc12	18.4µM*	nt	6.6%	6.1%	23.1µM*	nt
CC(=O)c1ccc(N2C(=O)N(Cc3cc(C)ccc3C)c3ccccc3S2(=O)=O)cc1	18.4µM*	nt	nt	-18.0%	23.1µM*	nt
COc1ccc(Nc2nc3cc(-c4ccccc4C)sc3c(=O)n2C)cc1OC	?	nt	nt	35.5µM*	?	nt
CCOC(=O)c1ccc(NC(=S)NCCCN2CCCC2=O)cc1	-14.5%	30.0%	-12.5%	-26.6%	-1.9%	4.9%
Cc1c(C(=O)NCCS(=O)(=O)N2CCN(c3ccccc3F)CC2)cccc1[N+](=O)[O-]	20.6µM*	13.4%	14.6µM*	4.9%	?	-4.6%
O=C(Nc1nnc(-c2ccco2)o1)c1ccc(Br)s1	?	nt	nt	-3.9%	?	nt
COc1ccccc1Nc1nc(-c2sc(NC(=O)c3ccccc3)nc2C)cs1	?	-39.2%	-10.3%	?	?	-0.6%
CCOc1ccccc1-c1nc(-c2cc3ccccc3nc2OC)no1	23.1µM*	7.5%	?	-15.4%	16.4µM*	-0.5%
COc1ccc(-c2ccc(-c3cc(=O)oc4cc(OC)c(OC)c(OC)c34)cc2)cc1OC	14.6µM*	20.3%	10.3µM*	12.8%	18.4µM*	0.4%
O=C1CC(c2ccccc2)N(C(=O)CNC(=O)c2ccoc2)CCCCCN1 (centres undefined)	nt	nt	nt	9.1%	nt	nt
CCc1c(C)nc2ncnn2c1Nc1ccccc1C	?	8.4%	-14.5%	6.9%	?	-2.4%
CCN(c1cccc(C(F)(F)F)c1)S(=O)(=O)c1ccc2c(c1)CCN2C(=O)C1CC1	15.8µM*	-36.2%	?	32.7%	15.8µM*	0.3%[0.365 µM]
N/C(Cc1ccc(Cl)cc1)=N\OC(=O)c1ccccc1	?	-22.1%	1.8%	13.3%	?	-22.0%
Cc1ccc(CNC(=O)Cn2c(SCC(=O)Nc3ccc(F)cc3)nc3ccccc32)cc1	?	nt	nt	-20.6%	?	nt
CCOc1ccccc1OCCC(=O)Nc1cccc2cccnc12	nt	nt	nt	10.4%	nt	nt
COC(=O)c1ccc(NC(=O)CCc2c(C)nc3c(c(C)nn3C(C)(C)C)c2C)cc1	18.4µM*	nt	nt	?	?	nt
CN(CC(=O)NCCc1ccccc1)CC(=O)Nc1cccc(F)c1	-25.0%	nt	11.6%	-23.5%	-29.3%	nt
COc1ccccc1CN1C[C@@H]2C[C@@H](c3ccc4nsnc4c3)N3CCC[C@@]23C1=O	23.1µM*	4.7%	-18.0%	5.6%	?	-7.3%
Cc1ccc(OCc2ccc(C(=O)O)o2)c([N+](=O)[O-])c1	-15.2%	-9.7%	?	-12.1%	-14.8%	-15.4%
O=C(c1ccccc1Cl)N(Cc1ccco1)Cc1ccco1	14.6µM*	nt	nt	-22.6%	20.6µM*	nt
Cc1ccc(C(=O)N(Cc2ccc3c(c2)OCO3)Cc2nc3ccccc3c(=O)[nH]2)cc1	-11.1%	?	-14.5%	-5.1%	-18.7%	0.1%

Screening data (PubChem BioAssay)
